Test results published in PubChem BioAssay.
Records with an inconclusive call do not appear. Activity calls are given as the source filed them.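 How the source made its calls, unless noted: active means inhibition above the screen-wide mean plus 3 SD, about 51%; inactive means the rest.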

How the values were obtained:
[1] = yeast TOR pathway RPL19A-GFP modulators, primary screen, cell-based, S. cerevisiae, multiplex flow cytometry (AID 1862; in the data active means percent of DMSO control GFP below about 86%;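 further: lower values mimic rapamycin by blocking the RPL19A rise seen in DMSO cells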); details: S. cerevisiae RPL19A-GFP strain, flow cytometry fluorescence, 3 h; at 10 µM; stronger effect = lower value
[2] = modulators of MEP2-GFP levels in yeast, primary screen, S. cerevisiae, multiplex flow cytometry (AID 1867;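 active means GFP response, as percent of the DMSO control, above the screen-wide mean plus 3 SD, about 139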;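 further: median GFP channel fluorescence of barcode-gated MEP2-GFP cells measured by flow cytometry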); details: S. cerevisiae MEP2-GFP strain, 3 h, at 10 µM, stronger effect = higher value, 100% means same as DMSO wells
[3] = modulators of CIT2-GFP expression in yeast, primary screen, S. cerevisiae, GFP fusion, multiplex flow cytometry (AID 1870;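 active means percent response above a set limit, the screen-wide mean plus 3 SD, cut at about 130% in these data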;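 further: barcoded CIT2-GFP strain pooled with four other GFP strains with rapamycin as positive control; median GFP fluorescence per well over plate mean of DMSO wells so 100% = DMSO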); details: 3 h, at 10 µM, stronger effect = higher value
[4] = modulators of LAP4-GFP expression in yeast, primary screen, S. cerevisiae, multiplex flow cytometry (AID 1873;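 active means GFP signal, as percent of the solvent control, above the screen mean plus 3 SD, about 149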); details: 3 h, at 10 µM, stronger effect = higher value
[5] = modulators of AGP1-GFP expression in yeast TOR pathway, primary screen, cell-based, multiplex flow cytometry, S. cerevisiae (AID 1887;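 active means GFP signal above the screen-wide mean plus 3 SD, that is over about 124.5% of the solvent control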;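 further: AGP1-GFP fusion strain of S. cerevisiae within a five-strain barcoded multiplex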); details: 3 h, at 10 µM, stronger effect = higher value
[6] = inhibitors of CD8+ T cell-vesicle binding, pilot screen, LFA-1/ICAM-1 modulator project, MLPCN validation set, flow cytometry (AID 2523;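 active means response below a set limit, under 55% cells CD8-positive and vesicle-bound, and CD8 cells' 90th-percentile brightness under 279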;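 on vesicle binding response: mean PE anti-B7-1 fluorescence of CD8+ cells relative to row control; 100% = QL9-loaded vesicles with DMSO vehicle in the same plate row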); details: 2C mouse CD8+ T cells, at 7 µM, stronger effect = lower value; double positive events: measured here: CD8+/vesicle+ event percentage
[7] = target: Integrin beta-1 (Homo sapiens) + Integrin alpha-4 (Homo sapiens) (UniProt P13612+P05556); assay: inhibition of HUTS-21 binding to VLA-4, pilot screen, VLA-4 allosteric modulator project, U937 cells, HUTS-21 mAb, flow cytometry, validation set (AID 2674;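 active means inhibition above 50%, about 3 SD of the validation set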;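 further: antibody binding induced by the VLA-4 ligand LDV present at three times its Kd; 0% = LDV ligand with antibody and no compound and 100% = antibody without LDV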); details: HUTS-21 LIBS mAb binding, at 6.7 µM, stronger effect = higher value, binding induced by LDV ligand
Sequence of Integrin beta-1 (Homo sapiens) + Integrin alpha-4 (Homo sapiens) (P05556 whole entry, looked up): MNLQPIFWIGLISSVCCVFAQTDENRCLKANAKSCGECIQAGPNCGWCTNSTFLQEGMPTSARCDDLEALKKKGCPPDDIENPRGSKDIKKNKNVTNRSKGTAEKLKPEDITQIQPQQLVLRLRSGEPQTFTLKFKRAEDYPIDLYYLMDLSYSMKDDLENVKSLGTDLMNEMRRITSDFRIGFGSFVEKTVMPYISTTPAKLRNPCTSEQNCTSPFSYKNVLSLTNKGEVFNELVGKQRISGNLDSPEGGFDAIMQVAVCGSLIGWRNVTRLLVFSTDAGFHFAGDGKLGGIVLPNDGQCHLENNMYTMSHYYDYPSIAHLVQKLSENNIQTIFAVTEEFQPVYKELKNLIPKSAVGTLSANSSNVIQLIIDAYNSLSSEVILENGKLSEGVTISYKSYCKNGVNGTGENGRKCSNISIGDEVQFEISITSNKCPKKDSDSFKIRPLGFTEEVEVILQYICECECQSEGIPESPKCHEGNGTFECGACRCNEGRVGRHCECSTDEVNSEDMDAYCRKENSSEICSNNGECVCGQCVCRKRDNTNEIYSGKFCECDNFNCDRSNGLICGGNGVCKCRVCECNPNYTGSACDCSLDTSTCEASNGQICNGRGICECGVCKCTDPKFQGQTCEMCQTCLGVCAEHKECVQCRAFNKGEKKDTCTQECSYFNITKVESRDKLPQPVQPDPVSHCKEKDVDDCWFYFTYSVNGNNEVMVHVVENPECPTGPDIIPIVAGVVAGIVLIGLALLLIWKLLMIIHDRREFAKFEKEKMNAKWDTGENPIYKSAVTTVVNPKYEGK
Sequence of Integrin beta-1 (Homo sapiens) + Integrin alpha-4 (Homo sapiens) (P13612 whole entry, looked up): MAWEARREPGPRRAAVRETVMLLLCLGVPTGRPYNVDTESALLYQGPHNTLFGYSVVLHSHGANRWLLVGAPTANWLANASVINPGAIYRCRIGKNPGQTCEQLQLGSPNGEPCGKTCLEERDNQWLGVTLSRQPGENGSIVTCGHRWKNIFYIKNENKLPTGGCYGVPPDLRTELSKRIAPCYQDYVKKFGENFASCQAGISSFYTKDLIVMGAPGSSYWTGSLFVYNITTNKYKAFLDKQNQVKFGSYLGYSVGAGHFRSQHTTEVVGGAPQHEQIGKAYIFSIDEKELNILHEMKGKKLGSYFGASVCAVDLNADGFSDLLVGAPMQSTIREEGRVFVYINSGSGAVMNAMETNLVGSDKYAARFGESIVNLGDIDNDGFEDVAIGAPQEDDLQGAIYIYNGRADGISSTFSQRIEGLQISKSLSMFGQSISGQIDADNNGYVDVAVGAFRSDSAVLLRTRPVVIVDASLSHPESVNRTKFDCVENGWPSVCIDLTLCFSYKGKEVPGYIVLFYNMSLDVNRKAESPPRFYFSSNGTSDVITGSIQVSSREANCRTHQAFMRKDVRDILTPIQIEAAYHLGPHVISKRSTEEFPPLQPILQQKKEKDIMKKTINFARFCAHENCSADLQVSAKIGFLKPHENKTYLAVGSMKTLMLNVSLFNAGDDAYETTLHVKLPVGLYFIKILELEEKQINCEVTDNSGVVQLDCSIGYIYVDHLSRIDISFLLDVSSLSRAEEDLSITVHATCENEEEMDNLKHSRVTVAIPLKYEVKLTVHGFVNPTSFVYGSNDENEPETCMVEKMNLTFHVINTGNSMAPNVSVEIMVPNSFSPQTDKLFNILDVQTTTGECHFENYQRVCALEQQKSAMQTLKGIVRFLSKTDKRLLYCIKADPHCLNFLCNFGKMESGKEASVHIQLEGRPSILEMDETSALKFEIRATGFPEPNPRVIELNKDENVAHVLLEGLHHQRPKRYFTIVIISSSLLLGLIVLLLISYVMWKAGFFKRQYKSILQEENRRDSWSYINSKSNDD

[8] = superoxide lowering in aged yeast cells, pilot screen, validation compound set (AID 2706;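 active means superoxide response below 65% of plate, a cut near 3 SD across the whole screen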;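 further: yeast exposed to compound for one week at 30 degrees C before staining; 100% = mean of all compound wells on the same plate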); details: S. cerevisiae aging, superoxide DHE fluorescence; at 10 µM; stronger effect = lower value
[9] = target: Beta-adrenergic receptor kinase 1 (Homo sapiens) (UniProt P25098); assay: GRK2 binders displacing RNA aptamer, biochemical, validation, human GRK2, bead flow cytometry (AID 488806;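 active means aptamer binding inhibition above 30%, about 3 SD of noise from non-fluorescent compounds; inactive means inhibition at or below 30%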); details: bead-bound GRK2, FAM-aptamer displacement, at 10 µM, stronger effect = higher value
Sequence of Beta-adrenergic receptor kinase 1 (Homo sapiens) (P25098 whole entry, looked up): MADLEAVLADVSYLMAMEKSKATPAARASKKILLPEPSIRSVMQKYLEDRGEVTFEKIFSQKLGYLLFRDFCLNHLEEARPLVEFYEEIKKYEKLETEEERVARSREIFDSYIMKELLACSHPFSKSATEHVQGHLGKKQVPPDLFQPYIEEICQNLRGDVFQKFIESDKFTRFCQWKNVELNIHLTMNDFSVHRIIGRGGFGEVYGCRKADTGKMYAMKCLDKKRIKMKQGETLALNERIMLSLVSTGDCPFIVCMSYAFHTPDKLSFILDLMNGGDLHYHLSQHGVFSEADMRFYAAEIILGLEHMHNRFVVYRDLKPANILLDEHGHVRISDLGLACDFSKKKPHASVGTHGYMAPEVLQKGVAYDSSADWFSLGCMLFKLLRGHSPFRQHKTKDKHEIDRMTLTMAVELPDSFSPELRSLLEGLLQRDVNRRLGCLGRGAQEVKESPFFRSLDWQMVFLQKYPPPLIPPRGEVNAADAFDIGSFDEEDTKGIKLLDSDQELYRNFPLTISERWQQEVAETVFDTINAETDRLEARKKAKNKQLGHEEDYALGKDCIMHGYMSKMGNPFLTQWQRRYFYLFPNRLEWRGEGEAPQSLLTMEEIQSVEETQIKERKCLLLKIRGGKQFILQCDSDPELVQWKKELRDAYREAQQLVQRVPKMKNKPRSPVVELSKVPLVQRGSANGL

[10] = target: Beta-2 adrenergic receptor (Homo sapiens) (UniProt P07550); assay: beta2AR agonists driving receptor internalization, pilot screen, cell-based, FAP fluorogen, flow cytometry, validation set (AID 504459;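 active means percent response above 42, roughly 3 SD of non-fluorescent test compounds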;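 further: agonist-driven loss of surface beta2AR via internalization measured by FAP dye flow cytometry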); details: Am2.2-beta2AR cells, FAP surface receptor flow cytometry; at 10 µM; stronger effect = higher value
Sequence of Beta-2 adrenergic receptor (Homo sapiens) (P07550 whole entry, looked up): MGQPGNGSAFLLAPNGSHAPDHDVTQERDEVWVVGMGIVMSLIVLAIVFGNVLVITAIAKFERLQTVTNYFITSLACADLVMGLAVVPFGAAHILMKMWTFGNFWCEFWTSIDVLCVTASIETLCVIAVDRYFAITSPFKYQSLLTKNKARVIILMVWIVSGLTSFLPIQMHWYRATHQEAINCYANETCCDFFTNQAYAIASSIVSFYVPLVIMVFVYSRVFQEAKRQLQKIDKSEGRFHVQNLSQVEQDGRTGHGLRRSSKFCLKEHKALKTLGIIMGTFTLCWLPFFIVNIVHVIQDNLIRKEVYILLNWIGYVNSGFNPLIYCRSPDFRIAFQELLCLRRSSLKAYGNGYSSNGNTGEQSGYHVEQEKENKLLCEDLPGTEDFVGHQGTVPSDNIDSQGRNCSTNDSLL

[11] = target: AP-2 complex subunit beta (Homo sapiens) (UniProt P63010); assay: inhibitors of arrestin peptide binding to AP2, pilot screen, biochemical, validation set, GST-AP2 beads, flow cytometry (AID 504541;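 active means inhibition above 54%, about 3 SD of non-fluorescent compounds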;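 further: AP2 carries R879A mutation and is captured from E. coli lysate; bead-bound FITC arrestin peptide fluorescence measuring arrestin peptide binding to AP2; 0% = DMSO wells and 100% = excess unlabeled arrestin peptide control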); details: FITC arrestin peptide, at 10 µM, stronger effect = higher value, AP2 beta2 appendage fragment, R879A mutant
Sequence of AP-2 complex subunit beta (Homo sapiens) (P63010 whole entry, looked up, the tested form may be a part, one chain of several): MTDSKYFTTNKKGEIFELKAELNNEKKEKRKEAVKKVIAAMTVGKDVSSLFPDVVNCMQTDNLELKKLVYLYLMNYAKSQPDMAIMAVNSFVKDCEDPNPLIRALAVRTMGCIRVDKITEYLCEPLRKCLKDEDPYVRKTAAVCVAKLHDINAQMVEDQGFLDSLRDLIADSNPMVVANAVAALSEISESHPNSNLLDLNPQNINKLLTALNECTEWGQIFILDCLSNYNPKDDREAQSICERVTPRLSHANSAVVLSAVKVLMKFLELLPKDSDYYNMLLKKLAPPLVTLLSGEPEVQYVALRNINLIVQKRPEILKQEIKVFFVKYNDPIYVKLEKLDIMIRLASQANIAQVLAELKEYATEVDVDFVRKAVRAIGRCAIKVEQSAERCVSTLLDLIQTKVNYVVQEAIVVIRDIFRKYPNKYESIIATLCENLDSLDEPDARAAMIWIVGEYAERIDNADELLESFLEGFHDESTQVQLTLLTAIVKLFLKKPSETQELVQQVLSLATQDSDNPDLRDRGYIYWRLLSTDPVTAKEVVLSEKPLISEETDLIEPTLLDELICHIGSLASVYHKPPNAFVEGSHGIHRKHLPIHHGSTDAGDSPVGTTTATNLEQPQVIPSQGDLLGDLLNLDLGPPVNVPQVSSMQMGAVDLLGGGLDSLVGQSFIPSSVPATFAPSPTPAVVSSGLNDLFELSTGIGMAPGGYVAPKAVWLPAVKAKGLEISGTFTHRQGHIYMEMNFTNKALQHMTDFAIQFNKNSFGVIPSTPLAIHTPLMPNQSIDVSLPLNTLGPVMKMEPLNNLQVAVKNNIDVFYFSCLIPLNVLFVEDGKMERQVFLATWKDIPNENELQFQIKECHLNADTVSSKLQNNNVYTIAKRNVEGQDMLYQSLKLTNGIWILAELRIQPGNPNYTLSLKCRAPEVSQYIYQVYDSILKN

[12] = yeast V-ATPase proton transport modulators, S. cerevisiae, pHLuorin, HTS validation (AID 504600; in the data active means response above about 15%;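 further: plate controls were DMSO for no effect and reference compound for full effect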); details: S. cerevisiae pHLuorin cytosolic pH, at 10 µM, stronger effect = higher value
[13] = system: anti-desmoglein-3 scFv antibody binding to human DSG3; assay: inhibitors of anti-DSG3 scFv binding to DSG3, pilot screen, biochemical, validation compound set, bead-based, flow cytometry (AID 588368;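 active means binding below the plate cutoff, the plate median minus 3 SD, with a reading above zero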;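 further: signal is the median channel fluorescence of bead-bound GFP antibody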); details: Protein G beads, DSG3-Fc, scFv-GFP binding, at 10 µM, stronger effect = lower value
[14] = inhibitors of fungal efflux pumps CDR1, CDR2, MDR1, pilot screen, validation compound set, multiplex, phenotypic (AID 588506;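 active means efflux inhibition above 0.42, the validation set average plus 4 SD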;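 further: Nile Red retained in cells so higher fluorescence means more efflux inhibition; 0 = negative control wells and 1 = enniatin B 25 µM full block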); details: S. cerevisiae pump-expressing triplex, Nile Red efflux flow cytometry; at 10 µM; stronger effect = higher value; the pumps come from Candida albicans
[15] = target: ATP-binding cassette sub-family B member 6 (Homo sapiens) (UniProt Q9NP58); assay: ABCB6 transporter inhibitors, pilot screen, K562-ABCB6 cells, flow cytometry, validation set (AID 588550); details: K562-ABCB6 porphyrin accumulation, 1 h, at 10 µM, stronger effect = higher value;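 further: 0% = DMSO wells and 100% = benzethonium chloride 70 µM positive control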
Sequence of ATP-binding cassette sub-family B member 6 (Homo sapiens) (Q9NP58 whole entry, looked up): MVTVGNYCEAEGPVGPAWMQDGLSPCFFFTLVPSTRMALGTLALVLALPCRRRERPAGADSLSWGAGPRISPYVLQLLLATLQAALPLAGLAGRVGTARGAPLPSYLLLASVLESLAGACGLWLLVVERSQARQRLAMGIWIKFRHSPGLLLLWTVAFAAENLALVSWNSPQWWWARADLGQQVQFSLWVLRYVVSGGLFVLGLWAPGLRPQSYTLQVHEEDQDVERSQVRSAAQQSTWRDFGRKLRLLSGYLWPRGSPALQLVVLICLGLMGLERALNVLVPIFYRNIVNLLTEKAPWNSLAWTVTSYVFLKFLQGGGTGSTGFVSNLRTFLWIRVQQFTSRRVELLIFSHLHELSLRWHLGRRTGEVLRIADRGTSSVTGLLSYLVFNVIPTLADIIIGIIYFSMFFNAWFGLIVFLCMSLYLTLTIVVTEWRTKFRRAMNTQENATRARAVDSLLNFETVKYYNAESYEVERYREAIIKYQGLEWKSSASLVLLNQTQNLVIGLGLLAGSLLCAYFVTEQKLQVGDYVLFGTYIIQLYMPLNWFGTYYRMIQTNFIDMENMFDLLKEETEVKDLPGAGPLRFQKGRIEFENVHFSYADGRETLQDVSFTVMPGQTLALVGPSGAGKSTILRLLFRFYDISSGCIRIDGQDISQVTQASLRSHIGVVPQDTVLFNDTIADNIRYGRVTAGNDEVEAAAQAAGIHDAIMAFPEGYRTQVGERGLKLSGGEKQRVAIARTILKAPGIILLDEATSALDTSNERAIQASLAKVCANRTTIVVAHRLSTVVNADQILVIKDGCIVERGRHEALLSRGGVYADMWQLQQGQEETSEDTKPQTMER

[16] = promoters of myeloid differentiation in arrested cells, primary screen, cell-based, GFP/MAC1 double positive, flow cytometry, validation set (AID 588685;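 active means differentiation response of at least 50%, scaled between solvent and reference control, from cells with both markers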;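 further: compound exposure lasts four days before antibody staining and flow analysis; 0% = DMSO wells and 100% = 5 µM fulvestrant positive control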); details: ER-HoxA9 marrow cells, stronger effect = higher value, normalized: vehicle 0, fulvestrant 100

O=C1OC(c2ccccc2)=C/C1=C/c1cccs1
inactive: percent of DMSO control GFP [1] 106% | GFP response vs DMSO [2] 99.3% | percent response of DMSO control [3] 105% | GFP response vs DMSO [4] 86.1% | GFP response, % of DMSO [5] 97.3% | vesicle binding response [6] 212% | inhibition [7] -2.53% | superoxide response (% of plate) [8] 97.6% | aptamer binding inhibition [9] 1% | response [10] -7.02% | inhibition [11] 6.48% | response [12] -2.38% | binding (% of control) [13] 93.3% | efflux inhibition (fraction of control) [14] -0.1 | inhibition [15] -5% | differentiation response [16] 3.18%
64.9%: double positive events [6]

C(=C\c1ccc2ccccc2n1)/c1ccccc1
inactive: percent of DMSO control GFP [1] 102% | GFP response vs DMSO [2] 96.3% | percent response of DMSO control [3] 98.6% | GFP response vs DMSO [4] 97.4% | GFP response, % of DMSO [5] 93.2% | vesicle binding response [6] 306% | inhibition [7] -27.7% | superoxide response (% of plate) [8] 94.9% | aptamer binding inhibition [9] 3% | response [10] 5.82% | inhibition [11] -3.54% | response [12] 0.75% | binding (% of control) [13] 105% | efflux inhibition (fraction of control) [14] -0.31 | differentiation response [16] -8.8%
active: inhibition [15] 114%
63.3%: double positive events [6]

Cc1cc(C)c(NC(=O)NC(=O)C(Cl)(Cl)Cl)c(C)c1
inactive: percent of DMSO control GFP [1] 103% | GFP response vs DMSO [2] 97.2% | percent response of DMSO control [3] 101% | GFP response vs DMSO [4] 90.7% | GFP response, % of DMSO [5] 94.2% | vesicle binding response [6] 464% | inhibition [7] 13% | superoxide response (% of plate) [8] 97.8% | aptamer binding inhibition [9] 4% | response [10] -6.36% | inhibition [11] -8.2% | response [12] 13.6% | binding (% of control) [13] 96.9% | efflux inhibition (fraction of control) [14] -0.04 | inhibition [15] -19% | differentiation response [16] 0.24%
62.2%: double positive events [6]

CCC(=O)Oc1ccc(C(=O)Nc2ccc([N+](=O)[O-])cc2)cc1
inactive: percent of DMSO control GFP [1] 87.8% | percent response of DMSO control [3] 90% | GFP response vs DMSO [4] 82.5% | GFP response, % of DMSO [5] 80.8% | vesicle binding response [6] 195% | inhibition [7] -0.33% | superoxide response (% of plate) [8] 88.4% | aptamer binding inhibition [9] 5% | response [10] 4.9% | inhibition [11] 15.9% | response [12] -4.69% | binding (% of control) [13] 100% | efflux inhibition (fraction of control) [14] -0.38 | inhibition [15] 14% | differentiation response [16] -6.55%
active: GFP response vs DMSO [2] 148%
61.8%: double positive events [6]

Oc1ccccc1OCCOc1ccccc1OCCOc1ccccc1O
62.1%: double positive events [6]
inactive: percent of DMSO control GFP [1] 100% | GFP response vs DMSO [2] 108% | percent response of DMSO control [3] 105% | GFP response vs DMSO [4] 117% | GFP response, % of DMSO [5] 110% | vesicle binding response [6] 245% | inhibition [7] 15.9% | superoxide response (% of plate) [8] 97.2% | aptamer binding inhibition [9] -2% | response [10] -15.9% | inhibition [11] 1.79% | response [12] -8.12% | binding (% of control) [13] 112% | efflux inhibition (fraction of control) [14] -0.04 | inhibition [15] 6% | differentiation response [16] -6.96%

Cc1ccc2c(c1C)NC(C(=O)O)C1CC=CC21 (stereo not drawn)
inactive: percent of DMSO control GFP [1] 102% | GFP response vs DMSO [2] 97.4% | percent response of DMSO control [3] 105% | GFP response vs DMSO [4] 73.5% | GFP response, % of DMSO [5] 88.5% | vesicle binding response [6] 121% | inhibition [7] -70% | superoxide response (% of plate) [8] 101% | inhibition [11] 11% | response [12] 2.2% | binding (% of control) [13] 96.8% | efflux inhibition (fraction of control) [14] 0.15 | inhibition [15] -4% | differentiation response [16] -4%
active: aptamer binding inhibition [9] 34% | response [10] 62.2%
60.4%: double positive events [6]

CC(=O)Oc1cc2oc(=O)cc(C)c2cc1OC(C)=O
60%: double positive events [6]
inactive: percent of DMSO control GFP [1] 101% | GFP response vs DMSO [2] 102% | percent response of DMSO control [3] 99.6% | GFP response vs DMSO [4] 73.5% | GFP response, % of DMSO [5] 86% | vesicle binding response [6] 207% | inhibition [7] -5.89% | superoxide response (% of plate) [8] 102% | aptamer binding inhibition [9] 10% | response [10] -3.64% | inhibition [11] 3.54% | response [12] 1.09% | binding (% of control) [13] 101% | efflux inhibition (fraction of control) [14] 0.08 | inhibition [15] 7% | differentiation response [16] -15.2%

CC1(C)CC(=O)c2cn3c(nc2C1)nc1ccccc13
55.9%: double positive events [6]
inactive: percent of DMSO control GFP [1] 102% | GFP response vs DMSO [2] 97.7% | percent response of DMSO control [3] 104% | GFP response vs DMSO [4] 99.1% | GFP response, % of DMSO [5] 102% | vesicle binding response [6] 104% | inhibition [7] 9.63% | superoxide response (% of plate) [8] 107% | aptamer binding inhibition [9] -1% | response [10] -25.5% | inhibition [11] 17% | response [12] 3.76% | binding (% of control) [13] 103% | efflux inhibition (fraction of control) [14] -0.12 | inhibition [15] -6% | differentiation response [16] -6.03%

CC(=O)OC[C@H]1O[C@@H](Sc2cccc3cccnc23)[C@H](OC(C)=O)[C@@H](OC(C)=O)[C@H]1OC(C)=O
inactive: percent of DMSO control GFP [1] 98.9% | GFP response vs DMSO [2] 99.6% | percent response of DMSO control [3] 99% | GFP response vs DMSO [4] 117% | GFP response, % of DMSO [5] 94.6% | vesicle binding response [6] 187% | inhibition [7] -5.38% | superoxide response (% of plate) [8] 105% | aptamer binding inhibition [9] 4% | response [10] -27.5% | inhibition [11] -0.13% | response [12] 0.07% | binding (% of control) [13] 104% | efflux inhibition (fraction of control) [14] 0.04 | inhibition [15] -2% | differentiation response [16] -5.97%
62.5%: double positive events [6]
